Source: PubChem
Sfp PPTase inh: inhibitors of Bacillus subtilis Sfp phosphopantetheinyl transferase | Q9F4F7 | 310,000 compounds, 3.5% hits | AID 1490 | Potency, µM, for inactives: largest response in the series, negative = inhibition, hits mostly inhibitors | Biochemical Sfp PPTase activity, qHTS;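 further: the enzyme is Sfp with the accession as filed and its product quenches rhodamine fluorescence; 0% = enzyme reaction without inhibitor and -100% = no enzyme wells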
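Fluorescence-quenching assay with 15 nM Sfp, 5 uM rhodamine-CoA and 12.5 uM BHQ-2-labelled ybbR peptide in pH 7.6 Hepes/MgCl2 buffer. Enzyme was pre-incubated with compound for 15 min at room temperature. Rate was taken from the 30-min fluorescence change (525/598 nm).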
JMJD2A Tudor: inhibitors of human JMJD2A Tudor domain; AlphaScreen JMJD2A-Tudor / H3K4me3 peptide binding; Potency, µM (doses to about 114 µM), inactives show at the top dose activity change, negative = inhibition, usual class: inhibitors; 390,000 compounds, 4.4% hits; O75164; further: on the % scale 0 is the no-effect control and ±100 the full control effect; nearly all actives have a fitted effect of over 50% in size
HP1b chromo inh: HP1-beta chromodomain-methylated histone interaction inhibition; 390,000 compounds, 0.56% hits; Potency, µM (doses to about 114 µM), without a hit: at the top dose activity change, negative = inhibition, usual class: inhibitors; P83916; AlphaScreen HP1-beta / biotin-H3K9me3 peptide binding; AID 540317; further: nearly all actives have a fitted effect of over 70% in size
Target sequence (P83916 whole entry, looked up): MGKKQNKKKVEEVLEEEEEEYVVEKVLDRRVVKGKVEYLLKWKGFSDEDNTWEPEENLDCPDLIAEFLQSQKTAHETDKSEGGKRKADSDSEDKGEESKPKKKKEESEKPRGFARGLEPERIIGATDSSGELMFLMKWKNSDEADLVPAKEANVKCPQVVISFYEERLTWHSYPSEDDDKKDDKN
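HP1-beta protein (50 nM final) preincubated 30 min at room temperature with biotinylated H3(1-18)K9me3 peptide (50 nM) in PBS pH 7.4, 0.01% Tween-20, then compound added for 30 min. AlphaScreen streptavidin donor/nickel chelate acceptor beads (10 ug/mL final), 30 min dark, luminescence read.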
BAZ2B block: inhibitors of human BAZ2B bromodomain | Q9UIF8 | AlphaScreen BAZ2B-H3K14Ac peptide displacement | Potency, µM (top dose mostly 114 µM), inactives show at the top dose activity change, negative = inhibition, usual class: inhibitors | 360,000 compounds, 4.4% hits; further: on the % scale 0 is the no-effect control and ±100 the full control effect; nearly all actives have a fitted effect of over 60% in size
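Multi-concentration screen (max 110 uM) measuring displacement of acetylated histone H3 peptide from BAZ2B by AlphaScreen, using 50 nM protein, 50 nM peptide and 10 ug/mL streptavidin donor plus Ni-chelate acceptor beads.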
G9a inh: G9a (human) methyltransferase inhibition; 350,000 compounds, 8.8% hits; G9a H3K9 monomethylation, AlphaScreen, 2 h; Potency, µM (highest dose often 102 µM), for the others: at the highest dose activity, negative = inhibition, hits mostly inhibitors; further: on the % scale 0 is the no-effect control and ±100 the full control effect; nearly all actives have a fitted effect of over 75% in size
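AlphaScreen detection with an anti-monomethyl H3K9 antibody quantified product after a 2 h room-temperature reaction containing 500 nM biotinylated H3K9 peptide, 20 µM SAM and 20 nM enzyme, which had been preincubated 15 min with compound.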
TDP1 block: TDP1 (human) enzyme inhibition; 350,000 compounds, 0.28% hits; Q9NUW8; recombinant TDP1, AlphaScreen DNA substrate cleavage; AID 485290; Potency, µM (series often up to 130 µM), for the others: at the highest dose activity change, negative = inhibition, usual class: inhibitors; further: on the % scale 0 is the no-effect control and ±100 the full control effect; nearly all actives have a fitted effect of over 40% in size
Target sequence (Q9NUW8 whole entry, looked up): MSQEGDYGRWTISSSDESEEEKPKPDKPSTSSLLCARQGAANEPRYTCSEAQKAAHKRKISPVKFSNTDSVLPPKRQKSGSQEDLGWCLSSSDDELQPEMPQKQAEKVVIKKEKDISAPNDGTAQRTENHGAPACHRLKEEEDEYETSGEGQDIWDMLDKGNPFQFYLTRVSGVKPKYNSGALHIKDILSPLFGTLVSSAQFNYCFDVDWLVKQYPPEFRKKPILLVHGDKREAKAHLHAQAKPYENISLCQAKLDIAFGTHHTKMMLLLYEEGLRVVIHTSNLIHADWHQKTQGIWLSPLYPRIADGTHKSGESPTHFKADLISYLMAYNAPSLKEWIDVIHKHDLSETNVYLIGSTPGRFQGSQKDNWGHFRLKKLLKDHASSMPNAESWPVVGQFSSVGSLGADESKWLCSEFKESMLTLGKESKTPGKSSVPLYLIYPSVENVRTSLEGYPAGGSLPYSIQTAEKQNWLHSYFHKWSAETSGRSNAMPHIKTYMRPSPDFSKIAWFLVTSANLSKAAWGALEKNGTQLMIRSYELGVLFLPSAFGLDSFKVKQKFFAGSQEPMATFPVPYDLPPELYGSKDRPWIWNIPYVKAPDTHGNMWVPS
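AlphaScreen read-out: signal falls as enzyme removes the 3' tyrosine-FITC from a 5'-biotinylated DNA oligo (15 nM, 5 min, RT). Enzyme was E. coli-made recombinant Tdp1 at 1 nM, exposed to compound for 15 min beforehand; beads 10 ug/ml, 10 min.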
The depositor's hits bear a star; u = inconclusive; x = not tested or not shown; [ ] = dose if it differs, or a comment. The list is not random: actives were taken first. Their share in the collection is about 12%. The call rests on the fitted dose curve; in most records, active means well fitted curve in the direction sought with a large enough effect; inconclusive means small, poorly fitted or top-dose-only effect, or another doubt; inactive means no such curve, though single readings can be large; an effect the other way counts as inactive or inconclusive. Potency means the concentration at half of the fitted maximal effect.

SMILES | Sfp PPTase inh | JMJD2A Tudor | HP1b chromo inh | BAZ2B block | G9a inh | TDP1 block
COc1ccc(Nc2nc(-c3c[nH]c4ccccc34)cs2)cc1 | -22.0% | -2.8% | 18.9% | 44.7µM* | u | 10.9%
Cc1sc2ncnc(N3CCC(C(=O)Nc4ccc(S(N)(=O)=O)cc4)CC3)c2c1C | x | -25.2% | 10.6% | -4.8% | u | 2.8%
COC(=O)CN1C(=O)Nc2ccc(Cl)cc2C1c1ccccc1 (configuration not stated) | -1.5% | -11.6% | 18.7% | -18.5% | 7.0% | x
Cc1cccc(Nc2nnc(SCC(=O)c3ccc(O)cc3O)s2)c1 | -6.7% | -26.7% | 38.3% | -4.6% | 44.7µM* | 9.1%
COC(=O)c1sc(N2C(=O)C(=O)/C(=C(/O)c3ccccc3)C2c2ccco2)nc1C (configuration not stated) | 9.4% | -17.8% | -2.8% | -25.0% | 35.5µM* | 2.5%
S=c1[nH]nc(CN2CCCC2)n1Cc1ccccc1 | 16.2% | 3.55µM* | 11.3% | -4.0% | 50.1µM* | -2.6%
N[C@H](C(=O)O)[C@H]1C[C@@H]1C(=O)O | -0.6% | x | x | x | 30.8%[12.7 µM] | 4.7%[56.1 µM]
CCOC(=O)c1ccc(S(=O)(=O)N2CCN(C(C)=O)CC2)cc1 | 19.5% | -5.3% | 28.9% | -20.2% | -22.2% | -1.8%
CCOC(=O)c1c(-c2ccccc2)csc1NC(=O)c1cc(-c2ccc(Br)cc2)on1 | x | -6.1% | u | -26.7% | 6.31µM* | 3.6%
CCOC(=O)C1CCCN(CCC(=O)Nc2cc(C)cc(C)c2)C1 (configuration not stated) | -10.4% | -9.0% | 29.4% | -4.5% | 18.0% | 2.9%
CC(=O)Nc1cccc(NC(=O)CSc2nn3c(=O)c(C)nnc3s2)c1 | -6.0% | u | 56.6% | 7.6% | 33.9%[12.7 µM] | x
O=C(CCCn1c(=O)c2sccc2n(Cc2c(F)cccc2Cl)c1=O)NCc1ccccc1 | x | 1.4% | 54.8% | 39.4% | 38.8%[59 µM] | -2.7%
O=C(CN1CCN(Cc2ccccc2)CC1)N/N=C\C=C/c1ccco1 | -12.9% | -11.7% | 18.4% | 2.1% | u | u
Cc1ccc(S(=O)(=O)CCC(=O)Nc2nc(-c3ccncc3)cs2)cc1 | -3.5% | 14.4% | 42.7% | -37.8% | 39.8µM* | 2.8%
CC12CCC(c3nnc(SCc4ccc(Cl)cc4)nc31)C2(C)C (configuration not stated) | -6.0% | 24.0% | 63.6% | 24.7% | 13.0%[59 µM] | 3.2%
Cc1cccc(C(=O)NCC(=O)N2CCCC2)c1 | 24.1% | -9.0% | 56.8% | -2.3% | 25.3% | 1.7%
COc1cc2c(cc1OC)CN(C(=O)c1cc(S(=O)(=O)N3CCOCC3)ccc1Cl)CC2 | -9.6% | u | 20.2% | -13.9% | 50.1µM* | 3.0%
CCc1noc(C)c1C(=O)OCC(=O)N(C)c1c(N)n(Cc2ccccc2)c(=O)[nH]c1=O | x | -1.4% | 12.0% | 10.1% | 50.1µM* | x
CSCCC(NC(=O)c1ccccc1Br)C(=O)NNC(=O)c1ccco1 (configuration not stated) | x | -3.0% | 31.8% | 9.8% | 13.7%[59 µM] | -5.3%
CCOc1ccc(NC(=S)N(CCc2c(C)[nH]c3ccc(C)cc23)Cc2cccnc2)cc1 | 6.8% | u | -14.8% | u | u | 5.3%
OC(CNCc1ccccc1)Cn1ccc2ccccc21 (configuration not stated) | -6.9% | 22.4µM* | u | u | u | 0.0%
CCn1c(C)c(C)c2cc(C(=O)NCCN3CCCCCC3)ccc21 | -25.0% | 44.7µM* | -6.0% | 22.4µM* | 50.1µM* | 13.9%
CCOc1ccc(NC(=O)c2c[nH]n3c(=O)cc(C4CCN(C(=O)OC(C)(C)C)CC4)nc23)cc1 | 0.9% | -22.8% | 14.2% | -8.7% | 11.2µM* | x
C/C(=N\NC(=O)c1cc(C2CC2)nc2ccccc12)c1ccc(O)cc1O | 8.5% | -22.7% | 16.7% | 3.55µM* | -4.3% | 4.3%
Cc1cnc(C(=O)Nc2ccccc2F)cn1 | -13.8% | 11.0% | 13.0% | u | u | 2.3%
SMILES | Sfp PPTase inh | JMJD2A Tudor | HP1b chromo inh | BAZ2B block | G9a inh | TDP1 block
Cc1ccc(C(=O)N/C(=C\c2ccc(F)cc2)C(=O)NCCCn2ccnc2)cc1 | 2.0% | -15.5% | 55.1% | 79.4µM* | 8.2% | x
Cc1cccc(N(CC(=O)NC(C)c2ccccc2)S(=O)(=O)c2ccccc2)c1C (configuration not stated) | x | -14.9% | 18.5% | -1.8% | -46.7%[59 µM] | x
CCCCNc1c(-c2cccc(-c3cc(C(C)=O)cs3)c2)nc2ccc(C)cn12 | x | 25.1µM* | -26.0% | 35.5µM* | -16.2%[2.33 µM] | 7.8%
COc1ccccc1CNC(=O)c1ccccc1SCC(=O)NCc1ccco1 | x | -34.5% | -0.4% | 7.6% | 3.16µM* | 0.3%
Cc1nnc2n(-c3ccccc3)c(=O)c3ccccc3n12 | x | -20.9% | -13.3% | x | x | x
COc1cc(S(=O)(=O)NCCc2ccc3c(c2)OCO3)ccc1-n1cnnn1 | 3.5% | -9.2% | 10.7% | -7.0% | 56.2µM* | 7.7%
CCCCCCCCNCCS(=O)(=O)NCc1ccc(OC)cc1 | x | 7.2% | 22.5% | x | x | x
CCOC(=O)c1c(CSc2ccccc2)n(C)c2cc(Br)c(OCC(O)CNC(CO)(CO)CO)cc12 (configuration not stated) | u | u | 56.2µM* | u | 39.8µM* | 0.0%
O=C(Nc1ccccc1)c1ccc(CSc2ncccn2)cc1 | -2.9% | -5.5% | 15.0% | 44.7µM* | 41.9%[0.501 µM] | 6.2%
O=C1C(=O)N(Cc2cccnc2)C(c2ccc(Br)cc2)/C1=C(\O)c1ccc2c(c1)OCCO2 (configuration not stated) | 18.5% | -13.9% | 17.7% | -13.6% | 10.2%[59 µM] | 7.8%
CCOC(=O)c1ccc(NC(=S)NC(=O)c2cncc(Br)c2)cc1 | -27.1% | -1.4% | 23.7% | -2.6% | u | x
Cn1cc(C[C@H](C(=O)O)N2C(=O)c3ccc(C(=O)O)cc3C2=O)c2ccccc21 | u | -24.1% | x | -36.9% | -1.0%[12.7 µM] | 5.0%
CCN(CC)C(=O)CSc1nc2cc3c(cc2c(=O)n1CCCCCC(=O)NCCc1ccc(OC)c(OC)c1)OCO3 | x | -12.3% | 22.5% | -9.7% | 5.2%[59 µM] | -6.4%
COc1cc(OC)cc(C(=O)NNC(=S)Nc2ccccc2OC)c1 | 3.1% | -10.5% | 21.3% | -7.2% | 39.8µM* | -3.8%
Cc1nn(S(=O)(=O)c2cccc([N+](=O)[O-])c2)c(C)c1S(=O)(=O)N1CCOCC1 | 17.5% | 79.4µM* | 83.6% | -27.1% | -4.3%[59 µM] | 1.7%
CCN(CC)CCNC(CC(=O)Nc1ccc(Cl)cc1Cl)C(=O)O (configuration not stated) | -6.6% | -33.2% | 26.3% | 3.8% | 8.91µM* | 2.2%
NC(=O)c1c(NC(=O)C(=O)N2CCOCC2)sc2c1CCC2 | -1.3% | -6.2% | 42.0% | -25.2% | -10.7% | 5.5%
CCN(CC)S(=O)(=O)c1cccc(C(=O)OCC(=O)Nc2ccccc2OC(F)F)c1 | 11.3% | 5.2% | 19.1% | -3.3% | -0.4%[12.7 µM] | 2.9%
Cc1ccc(-n2c(N)c(C(=O)NCc3ccco3)sc2=S)cc1 | u | u | u | u | u | 5.4%
COc1ccc2c(c1)c(C(O)CN1CCC(Cc3ccccc3)CC1)c(C)n2C (configuration not stated) | 3.1% | 28.2µM* | u | 35.5µM* | u | 9.8%
CSc1nc(NCCOCCO)c2sc3nc(-c4ccco4)c4c(c3c2n1)CCC4 | 35.5µM* | -21.9% | 14.5% | 44.7µM* | 15.8µM* | 35.5µM*
